# Inconclusive results are not listed. Where a call stands in place of a potency, no number is given. Calls of active or inactive are those of the source. Calls come from the whole dose curve; as a rule, active = well fitted inhibition curve with a large enough effect; inconclusive = small, poorly fitted or top-dose-only effect; inactive = flat fitted curve, though single readings scatter.
# Assays:
# [1] = qHTS profiling for inhibitors of Plasmodium falciparum proliferation (AID 504749); note: nearly all actives have a fitted effect of over 60% in size; note: potency is the fitted concentration of half-maximal effect; conditions: P. falciparum in erythrocytes, SYBR Green DNA, 72 h
# In short: (§1)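 SYBR Green fluorescence of parasite DNA, read after lysis and overnight dark incubation, measured growth over 72 h in erythrocyte culture at 0.3% parasitemia and 2.5% hematocrit. Data normalised to DMSO and 0.29 uM artemisinin, with plate-drift correction.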
# 3D7 = test: as above; conditions: P. falciparum in erythrocytes, SYBR Green DNA, 72 h; series mostly up to 28.7 µM
# In short: as §1
# 7G8 = test: as above; conditions: P. falciparum in erythrocytes, SYBR Green DNA, 72 h; series mostly up to 28.7 µM
# In short: as §1
# AA1029 = test: as above; conditions: P. falciparum in erythrocytes, SYBR Green DNA, 72 h; series mostly up to 28.7 µM
# In short: as §1
# AS120 = test: as above; conditions: P. falciparum in erythrocytes, SYBR Green DNA, 72 h; series mostly up to 28.7 µM
# In short: as §1
# ATS189 = test: as above; conditions: P. falciparum in erythrocytes, SYBR Green DNA, 72 h; series mostly up to 28.7 µM
# In short: as §1
# ATS95 = test: as above; conditions: P. falciparum in erythrocytes, SYBR Green DNA, 72 h; series mostly up to 28.7 µM
# In short: as §1
# C2A = test: as above; conditions: P. falciparum in erythrocytes, SYBR Green DNA, 72 h; series mostly up to 28.7 µM
# In short: as §1
# CP185 = test: as above; conditions: P. falciparum in erythrocytes, SYBR Green DNA, 72 h; series mostly up to 28.7 µM
# In short: as §1
# CP191 = test: as above; conditions: P. falciparum in erythrocytes, SYBR Green DNA, 72 h; series mostly up to 28.7 µM
# In short: as §1
# CP192 = test: as above; conditions: P. falciparum in erythrocytes, SYBR Green DNA, 72 h; series mostly up to 28.7 µM
# In short: as §1
# CP194 = test: as above; conditions: P. falciparum in erythrocytes, SYBR Green DNA, 72 h; series mostly up to 28.7 µM
# In short: as §1
# CP201 = test: as above; conditions: P. falciparum in erythrocytes, SYBR Green DNA, 72 h; series mostly up to 28.7 µM
# In short: as §1
# CP203 = test: as above; conditions: P. falciparum in erythrocytes, SYBR Green DNA, 72 h; series mostly up to 28.7 µM
# In short: as §1
# CP211 = test: as above; conditions: P. falciparum in erythrocytes, SYBR Green DNA, 72 h; series mostly up to 28.7 µM
# In short: as §1
# [2] = qHTS for identification of novel therapeutic agents for treatment of microphthalmiaassociated transcription factor (MiT) renal cell carcinoma (RCC) (AID 1963991); conditions: CellTiter-Glo, 48 h, stronger effect = lower value
# In short: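 Three TFE3-fusion RCC lines (UOK109, UOK124, UOK145), 500 cells/well in complete medium, were treated with MIPE 4.0 compounds for 48 hours at 37 C. Viability was by CellTiter-Glo luminescence, normalized to DMSO (100%) and empty wells (0%); curves fitted over 11 concentrations.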
# [3] = at 28.7 µM (top of the series), parasite line A
# [4] = at 28.7 µM (top of the series), parasite line B
SMILES,"activity, negative = inhibition [1, 3]","activity, negative = inhibition [1, 4]",outcome (3D7),Potency (7G8),outcome (AA1029),Potency (AS120),Potency (ATS189),outcome (ATS95),outcome (C2A),outcome (CP185),Potency (CP191),Potency (CP192),Potency (CP194),outcome (CP201),outcome (CP203),Potency (CP211),"z-score ([2]; TFE3-RCC UOK109 viability, measured here: UOK109 Z-AUC)","z-score ([2]; TFE3-RCC viability, measured here: UOK124 Z-AUC)","z-score ([2]; TFE3-RCC viability, measured here: UOK145 Z-AUC)","activity, negative = inhibition ([1]; at 12.8 µM (top of the series), parasite line A)"
O=C(O)Cc1cccc2ccccc12,12.1% (inactive),6.39% (inactive),inactive,inactive,inactive,inactive,inactive,inactive,inactive,inactive,inactive,inactive,inactive,inactive,inactive,inactive,–,–,–,–
NC(N)=Nc1nc(CSCC/C(N)=N/S(N)(=O)=O)cs1,-15% (inactive),4.88% (inactive),inactive,inactive,inactive,inactive,inactive,inactive,inactive,inactive,inactive,inactive,inactive,inactive,inactive,inactive,–,–,–,–
CCC(=O)O[C@]1(C(=O)CO)CC[C@H]2[C@@H]3CCC4=CC(=O)CC[C@]4(C)[C@@H]3CC[C@@]21C,–,–,–,–,–,–,–,–,–,–,–,–,–,–,–,–,1.05,0.404,0.464,–
CCN(CC)CCOC(=O)c1ccc(N)cc1,–,–,inactive,inactive,inactive,inactive,inactive,inactive,inactive,inactive,inactive,inactive,inactive,inactive,inactive,inactive,–,–,–,-0.702% (inactive)
COCCCCC(=NOCCN)c1ccc(C(F)(F)F)cc1,–,–,–,–,–,–,–,–,–,–,–,inactive,–,–,–,–,–,–,–,–
C[C@@H](O)[C@H]1C(=O)N2C(C(=O)O)=C(S[C@@H]3CN[C@H](C(=O)N(C)C)C3)[C@H](C)[C@H]12,10.4% (inactive),13.7% (inactive),inactive,inactive,inactive,inactive,inactive,inactive,inactive,inactive,inactive,inactive,inactive,inactive,inactive,inactive,–,–,–,–
O=C1Nc2ccc(Cl)cc2C(C#CC2CC2)(C(F)(F)F)O1 (configuration not stated),-18.6% (inactive),0.376% (inactive),inactive,11.2 µM (active),inactive,–,inactive,inactive,inactive,inactive,inactive,inactive,–,inactive,inactive,inactive,–,–,–,–
O=c1[nH]cnc2c1ncn2[C@H]1CC[C@@H](CO)O1,-0.993% (inactive),7.28% (inactive),inactive,10 µM (active),inactive,inactive,inactive,inactive,inactive,inactive,–,inactive,inactive,inactive,inactive,inactive,–,–,–,–
C[N+](C)(C)CCCCCC[N+](C)(C)C,4.23% (inactive),5.66% (inactive),inactive,inactive,inactive,inactive,inactive,inactive,inactive,inactive,inactive,inactive,inactive,inactive,inactive,inactive,–,–,–,–

# Source: PubChem BioAssay (NCATS)
